Measured values published in PubChem BioAssay (NCI).
This is part of a sample that, as a whole, favours compounds with a hit. Of some 83,000 tested, about 20% had one in any assay.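 Note: values are percent growth. 100 is the growth of untreated cells, values between 100 and 0 indicate rising inhibition; between -100 and 0 indicates cell death.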 The source made the active and inactive calls. Rule for the calls: active = growth percent below 10; inactive = the rest.

Test system: HL-60(TB) leukemia
Assay: NCI-60 one-dose screen, 48 h (100 = growth as untreated, 0 = no growth, -100 = all killed)
Conditions: 10 µM unless noted

Row | SMILES | growth
1 | CC(C)CSc1nc(-c2ccc(F)cc2)c(C#N)c(N2CCCCC2)n1 | 101% (inactive)
2 | Cc1cc(N2CCCCCC2)nc(N2CCN(CC(=O)Nc3ccc4c(ccn4Cc4ccccc4)c3)CC2)n1 | 23.4% (inactive)
3 | O=C(N(c1ccccc1)c1ccccc1)n1ccc2nc(Cl)nc(Cl)c21 | 49.5% (inactive)
4 | CCOC(=O)Nc1ccc2nc(-c3cscn3)[nH]c2c1 | 18.7% (inactive)
5 | CS(=O)(=O)c1nccc(-c2c(-c3cccc(OCc4ccccc4)c3)nc3sccn23)n1 | 82.8% (inactive)
6 | Cc1ccc(NC2=CC(=O)C(=O)c3ccccc32)cc1 | 18.4% (inactive)
7 | O=C(/C=C/C12c3ccccc3C(c3ccccc31)C1C(=O)NC(=O)C12)c1ccc(F)cc1 (stereo not given) | -19.5% (active)
8 | CC(C)(C)c1ccc(OCCCCCCN2CCNCC2)cc1 | 15.2% (inactive)
9 | O=C(CCCCC[P+](c1ccccc1)(c1ccccc1)c1ccccc1)NC(COC(=O)C(Cl)Cl)(COC(=O)C(Cl)Cl)COC(=O)C(Cl)Cl | 95.5% (inactive)
10 | O=C(N/N=C/c1ccncc1)c1ccccc1Nc1cccc(C(F)(F)F)c1 | 77.7% (inactive)
11 | COc1ccc(NC(=O)c2ccc(Nc3ncnc4[nH]c(C)c(C)c34)cc2)cc1 | 89.1% (inactive)
12 | COc1ccc(-c2nc(/C=C3/C(=O)Nc4ccc(F)cc43)c3ccccn23)cc1 | 61.6% (inactive)
13 | CCN1C(=O)N(CC)C2Nn3c(s/c(=C4\C(=O)N(C5CCCC5)c5ccccc54)c3=O)=NC21 (stereo not given) | 29.8% (inactive)
14 | O=C1CC(c2cccc(F)c2)c2c(n[nH]c2-c2ccc(Cl)cc2)N1 (stereo not given) | 97.3% (inactive)
15 | CNCCCNc1nc2ccccc2c2c(=O)c3cc(OC)ccc3sc12 | 56.2% (inactive)
16 | COc1cc(C2CC(=O)Nc3c2cc(Br)c2ccccc32)cc(Br)c1OC (stereo not given) | -2.09% (active)
17 | CCC(=O)NC(O)C(Cl)(Cl)C(C)Cl (stereo not given) | 119% (inactive)
18 | C=C(C)[C@@H]1CC[C@]2(C(=O)NCCCCCCN(CCCN)CCCN)CC[C@]3(C)[C@H](CC[C@@H]4[C@@]5(C)CC[C@H](OCCCN)C(C)(C)[C@@H]5CC[C@]43C)[C@@H]12 | 37% [100 µM] (inactive)
19 | CCOC(=O)c1c(NC(=O)c2ccc(Cl)cc2)sc2c(CN(C)C)c(O)ccc12 | 12.5% (inactive)
20 | COc1ccc(C2=NN(C(C)=O)C(c3cn(Cc4ccc(Cl)cc4)c4ccccc34)C2)cc1 (stereo not given) | 79.5% (inactive)

Row | SMILES | growth
21 | N#Cc1c(-c2ccc(F)cc2)nc(N/N=C/c2cccc(O)c2)nc1N1CCOCC1 | 47.2% (inactive)
22 | COc1ccc(-c2nn(C(=O)NCCN(C)C)cc2-c2ccncc2)cc1Cl | 10.2% (inactive)
23 | O=C(N/N=C/c1ccccc1Cl)C(=O)Nc1cccc(C(F)(F)F)c1 | 106% (inactive)
24 | COc1cccc(-c2cc(-c3cc4ccccc4oc3=O)nc(N)n2)c1 | 101% (inactive)
25 | N#C/C(=C\c1c(-c2ccccc2)[nH]c2ccccc12)S(=O)(=O)c1ccccc1 | -4.39% (active)
26 | Cc1noc(C)c1-c1cc(O)cc(C(O)c2ccccc2)c1 (stereo not given) | 10% (inactive)
27 | c1cnc2nc3c(cc2c1)oc1ccccc13 | 96.4% (inactive)
28 | O[C@H]1[C@H]2c3cc4c(cc3CN3CCC(=C[C@@H]1O)[C@H]23)OCO4 | 5.02% (active)
29 | COC1=CC=CC2(OC)C3(O)CCCc4cccc(c43)N3C(=O)COC132 (stereo not given) | 98.6% (inactive)
30 | O=c1cn[nH]c2ccc(Br)cc12 | 85.5% (inactive)
31 | Fc1ccc2[nH]cc(-c3nc(-c4ccsc4)cs3)c2c1 | 99.3% (inactive)
32 | N#Cc1c(-c2ccccc2)cc(-c2ccccc2)n(CCCC(=O)O)c1=O | 103% (inactive)
33 | CCN1CCN(C(=O)[C@@]2(C)CC[C@]3(C)CC[C@]4(C)C(=CC(=O)[C@@H]5[C@@]6(C)CC[C@H](OCCC#N)C(C)(C)[C@@H]6CC[C@]54C)[C@@H]3C2)CC1 | 90.3% (inactive)
34 | CCOP1(=O)CC(C)=C(Cl)C(P(=O)(O)O)C1 (stereo not given) | 11.5% (inactive)
35 | COC(=O)c1ccc2[nH]c(O)c(C(=Nc3ccc(N(C)C(=O)CN4CCN(C)CC4)cc3)c3ccc(CCO)cc3)c2c1 | 7.24% (active)
36 | COc1ccc(OC)c(Nc2nnc(-c3ccc(O)c(OC)c3)o2)c1 | 87.3% (inactive)
37 | CN(CCCNC(=O)Cc1ccc2ccc3cccc4ccc1c2c34)CCCNc1cc(-c2ccc3ccccc3c2)nc2ccccc12 | -60.1% (active)
38 | O=C1C=CC(=O)N1c1ccc(I)cc1Cl | 97.9% (inactive)
39 | CC1(C)N=C(N)N=C(N)N1c1ccc(OCC(=O)Nc2ccccc2)c(Cl)c1 | 13.8% (inactive)
40 | CCN(CC)c1ccc(C(O)C2=CC(=O)c3ccccc3C2=O)cc1 (stereo not given) | -1.99% (active)
